From the supplement of paper PMC7724964

T1: RARA 175-421 Hormone_recep (domain begin residue: 175, domain end residue: 421), P10276
T1 chain: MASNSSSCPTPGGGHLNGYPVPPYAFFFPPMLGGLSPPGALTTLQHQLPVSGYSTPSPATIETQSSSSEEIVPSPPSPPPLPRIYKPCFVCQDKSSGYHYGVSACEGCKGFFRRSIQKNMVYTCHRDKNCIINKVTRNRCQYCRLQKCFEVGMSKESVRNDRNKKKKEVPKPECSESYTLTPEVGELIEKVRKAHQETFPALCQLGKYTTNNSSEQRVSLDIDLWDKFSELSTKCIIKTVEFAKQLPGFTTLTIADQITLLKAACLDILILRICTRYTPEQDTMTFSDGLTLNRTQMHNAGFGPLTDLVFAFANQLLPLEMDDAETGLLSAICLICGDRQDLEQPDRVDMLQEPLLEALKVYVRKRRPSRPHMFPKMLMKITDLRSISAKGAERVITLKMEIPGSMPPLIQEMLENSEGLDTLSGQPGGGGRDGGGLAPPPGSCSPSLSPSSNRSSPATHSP

T2: RARG 183-417 Hormone_recep (domain begin residue: 183, domain end residue: 417), P13631
T2 chain: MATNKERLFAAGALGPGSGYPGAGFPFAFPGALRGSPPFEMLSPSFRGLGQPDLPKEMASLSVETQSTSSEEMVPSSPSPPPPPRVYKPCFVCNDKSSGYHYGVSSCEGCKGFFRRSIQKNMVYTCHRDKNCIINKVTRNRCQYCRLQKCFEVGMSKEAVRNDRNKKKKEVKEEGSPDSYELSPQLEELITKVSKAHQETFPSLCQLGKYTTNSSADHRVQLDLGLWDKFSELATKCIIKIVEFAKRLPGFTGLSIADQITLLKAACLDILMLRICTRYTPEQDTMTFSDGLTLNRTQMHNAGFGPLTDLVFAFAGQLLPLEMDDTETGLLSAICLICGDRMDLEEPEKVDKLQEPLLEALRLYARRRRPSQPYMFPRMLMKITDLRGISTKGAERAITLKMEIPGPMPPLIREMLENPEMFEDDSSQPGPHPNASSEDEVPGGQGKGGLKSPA

T3: RBM17 298-401 RRM_1 (domain begin residue: 298, domain end residue: 401), Q96I25
T3 chain: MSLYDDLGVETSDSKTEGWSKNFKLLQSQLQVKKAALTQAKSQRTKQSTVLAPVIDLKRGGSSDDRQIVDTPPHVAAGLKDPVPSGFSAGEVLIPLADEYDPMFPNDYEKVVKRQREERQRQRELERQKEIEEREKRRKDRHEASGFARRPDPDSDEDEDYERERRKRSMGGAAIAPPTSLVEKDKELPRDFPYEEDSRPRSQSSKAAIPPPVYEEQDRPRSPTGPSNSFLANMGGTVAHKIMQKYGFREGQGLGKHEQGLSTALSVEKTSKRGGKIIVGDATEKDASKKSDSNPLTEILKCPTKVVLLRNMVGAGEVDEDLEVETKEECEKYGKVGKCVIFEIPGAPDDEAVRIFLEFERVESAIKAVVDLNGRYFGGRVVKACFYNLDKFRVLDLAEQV

T4: RORB 212-470 Hormone_recep (domain begin residue: 212, domain end residue: 470), Q92753
T4 chain: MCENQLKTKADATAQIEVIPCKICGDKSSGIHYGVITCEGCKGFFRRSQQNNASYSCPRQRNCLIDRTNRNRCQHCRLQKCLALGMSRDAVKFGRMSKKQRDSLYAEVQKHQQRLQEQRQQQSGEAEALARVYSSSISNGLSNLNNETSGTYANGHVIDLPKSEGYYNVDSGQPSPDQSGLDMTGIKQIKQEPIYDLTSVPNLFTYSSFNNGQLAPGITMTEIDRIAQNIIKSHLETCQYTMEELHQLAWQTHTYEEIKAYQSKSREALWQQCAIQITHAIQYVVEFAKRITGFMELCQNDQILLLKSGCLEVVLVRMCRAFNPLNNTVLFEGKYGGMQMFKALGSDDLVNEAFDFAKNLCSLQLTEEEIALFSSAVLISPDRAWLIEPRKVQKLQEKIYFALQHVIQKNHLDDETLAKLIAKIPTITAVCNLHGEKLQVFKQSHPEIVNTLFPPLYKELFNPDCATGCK

T5: RXRB 298-533 Hormone_recep (domain begin residue: 298, domain end residue: 533), P28702
T5 chain: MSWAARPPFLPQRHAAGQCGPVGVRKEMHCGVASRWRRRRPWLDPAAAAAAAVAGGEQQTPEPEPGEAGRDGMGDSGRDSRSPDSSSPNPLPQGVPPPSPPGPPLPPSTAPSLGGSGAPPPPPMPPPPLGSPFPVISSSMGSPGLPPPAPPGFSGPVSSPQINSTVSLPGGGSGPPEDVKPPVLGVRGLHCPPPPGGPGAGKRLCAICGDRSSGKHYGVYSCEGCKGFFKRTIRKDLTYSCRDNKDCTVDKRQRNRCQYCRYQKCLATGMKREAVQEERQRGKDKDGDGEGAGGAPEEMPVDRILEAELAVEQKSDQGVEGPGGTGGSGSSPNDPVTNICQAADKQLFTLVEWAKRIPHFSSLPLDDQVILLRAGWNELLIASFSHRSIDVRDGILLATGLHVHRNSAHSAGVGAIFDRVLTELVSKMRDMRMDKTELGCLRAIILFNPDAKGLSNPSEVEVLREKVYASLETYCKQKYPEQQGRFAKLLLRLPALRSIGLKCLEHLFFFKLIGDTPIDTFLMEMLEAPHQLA

T6: S100A11 5-105 S_100+EF-hand_1 (domain begin residue: 5, domain end residue: 105), P31949
T6 chain: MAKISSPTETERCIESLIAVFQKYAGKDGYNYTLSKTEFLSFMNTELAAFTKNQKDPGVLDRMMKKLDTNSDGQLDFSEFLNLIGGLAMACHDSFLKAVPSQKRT


Molecular target: T1, RARA 175-421 Hormone_recep (domain …
Experiment: phage ELISA signal ratio (GST-PRM binding over GST background); higher = stronger binding of peptide-phage to the PRM
Method in brief: (§1)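 An M13 phage library with randomized hexadecapeptides on the gene-8 major coat protein, each peptide lacking cysteine and flanked by glycine, was selected for five rounds against human peptide recognition domains fused to the C-terminus of glutathione S-transferase (GST) and expressed in 96-well plates. Approximately 48 clones from rounds 4 and 5 went to phage ELISA. The reported value is the ELISA signal on the GST-domain fusion over the signal on GST alone, and positive clones were sequenced.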

Binder	phage ELISA signal ratio
GAWDWQLDQLLMQYLE	4.72
SQIQRYIDEAMTHQST	13.4

Molecular target: T2, RARG 183-417 Hormone_recep (domain …
Experiment: as above
Method in brief: as §1

Binder	phage ELISA signal ratio
PYGPFKSFEYMDIQRT	26.7

The binders below were run against RBBP5 2-538 WD40 (domain begin residue: 2, domain end residue: 538), Q15291 in the same assay as above.
Method in brief: as §1

Chain of RBBP5 2-538 WD40 (domain begin residue: 2, domain end residue: 538), Q15291 (Q15291 whole entry): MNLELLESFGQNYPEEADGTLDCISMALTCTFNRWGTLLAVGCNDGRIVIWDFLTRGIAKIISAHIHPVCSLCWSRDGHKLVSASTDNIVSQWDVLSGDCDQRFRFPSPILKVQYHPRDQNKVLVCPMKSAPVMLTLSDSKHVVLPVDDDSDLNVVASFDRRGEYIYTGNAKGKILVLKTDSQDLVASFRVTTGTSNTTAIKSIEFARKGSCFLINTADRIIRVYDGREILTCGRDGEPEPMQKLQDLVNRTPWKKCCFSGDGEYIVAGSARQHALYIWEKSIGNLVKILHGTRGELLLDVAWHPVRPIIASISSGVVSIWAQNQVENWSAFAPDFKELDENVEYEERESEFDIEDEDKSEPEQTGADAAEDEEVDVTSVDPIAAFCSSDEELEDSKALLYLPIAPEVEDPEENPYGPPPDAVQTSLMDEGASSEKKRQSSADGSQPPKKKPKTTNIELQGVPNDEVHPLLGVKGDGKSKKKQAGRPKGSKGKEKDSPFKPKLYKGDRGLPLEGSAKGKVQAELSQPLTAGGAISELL

Binder	phage ELISA signal ratio
IFYWDFESQTWTMSAP	3.49
QIEYWNSMEQTWVQSQ	9.82

Molecular target: T3, RBM17 298-401 RRM_1 (domain begin …
Experiment: as above
Method in brief: as §1

Binder	phage ELISA signal ratio
YRWDRQPSQEAVSSKY	4.04
AQMAPRWDQMQPVMVE	5.16

Molecular target: T4, RORB 212-470 Hormone_recep (domain …
Experiment: as above
Method in brief: as §1

Binder	phage ELISA signal ratio
WEHHGWWTFWEEAPEQ	4.7

The binders below were run against RPA1 2-121 Rep-A_N (domain begin residue: 2, domain end residue: 121), P27694 in the same assay as above.
Method in brief: as §1

Chain of RPA1 2-121 Rep-A_N (domain begin residue: 2, domain end residue: 121), P27694 (P27694 whole entry): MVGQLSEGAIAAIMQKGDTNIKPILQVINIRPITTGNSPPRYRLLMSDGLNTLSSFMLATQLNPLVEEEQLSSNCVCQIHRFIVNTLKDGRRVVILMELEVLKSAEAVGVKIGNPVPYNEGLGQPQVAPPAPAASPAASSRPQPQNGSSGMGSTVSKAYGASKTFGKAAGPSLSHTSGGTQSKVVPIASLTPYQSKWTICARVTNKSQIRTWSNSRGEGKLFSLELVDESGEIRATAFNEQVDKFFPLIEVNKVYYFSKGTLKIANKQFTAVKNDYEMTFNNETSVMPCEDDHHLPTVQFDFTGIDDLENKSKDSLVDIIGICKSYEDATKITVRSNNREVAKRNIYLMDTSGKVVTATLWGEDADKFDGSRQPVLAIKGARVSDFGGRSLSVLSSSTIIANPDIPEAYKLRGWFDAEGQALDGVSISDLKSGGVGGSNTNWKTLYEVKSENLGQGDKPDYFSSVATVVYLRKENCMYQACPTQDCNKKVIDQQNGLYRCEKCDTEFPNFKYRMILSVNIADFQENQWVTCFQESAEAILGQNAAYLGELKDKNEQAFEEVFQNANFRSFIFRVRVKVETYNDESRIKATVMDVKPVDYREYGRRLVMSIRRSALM

Binder	phage ELISA signal ratio
YIHDWEMFEHWENLWG	9.27
MWGGEDDLVQAWLEQF	9.46
TDMEYWEPFTDEELSM	10
EEMPWYFIEDWEMEMY	10.6
EVEDMQWLEENWLVFW	12
WELSDYTLIQAYDQIM	13.8
VWEDWTYMEDWEMMVF	14.3
YYVLDSEMETIWQSIL	15.3
YVTDLEMIETWNKFIN	16.4
VSWWDDGLVYDWMSEF	16.5
YIQDWEMMDVWNTLVG	18

What follows are binders tested against RPA2 202-270 RPA_C (domain begin residue: 202, domain end residue: 270), P15927 in the same assay as above.
Method in brief: as §1

Chain of RPA2 202-270 RPA_C (domain begin residue: 202, domain end residue: 270), P15927 (P15927 whole entry): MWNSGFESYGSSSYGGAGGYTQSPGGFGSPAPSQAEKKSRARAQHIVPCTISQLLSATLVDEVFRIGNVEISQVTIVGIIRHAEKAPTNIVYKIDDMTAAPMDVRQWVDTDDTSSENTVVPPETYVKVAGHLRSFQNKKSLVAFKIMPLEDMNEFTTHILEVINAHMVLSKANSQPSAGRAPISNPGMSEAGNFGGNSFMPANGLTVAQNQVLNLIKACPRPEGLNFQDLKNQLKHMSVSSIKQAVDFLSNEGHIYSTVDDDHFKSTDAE

Binder	phage ELISA signal ratio
WQWNGVWPDIIWVQVE	7.24

Molecular target: T5, RXRB 298-533 Hormone_recep (domain …
Experiment: as above
Method in brief: as §1

Binder	phage ELISA signal ratio
IEQAELIWMEYKKQTK	6.73
ESNEMWEWVMNQAHVW	11.2
YPEHQWLEQHMFQTVQ	14.3
LDHMNWPEHDWLWATM	16.1
TPTDTAESIWEMYKKM	28

Molecular target: T6, S100A11 5-105 S_100+EF-hand_1 (domain …
Experiment: as above
Method in brief: as §1

Binder	phage ELISA signal ratio
MEQWWHGEDIMWHWWE	3.64
YWTWDDFQEMFLRLER	4.97

These binders were tested against SETD1A 2-220 RRM_1 (domain begin residue: 2, domain end residue: 220), O15047 in the same assay as above.
Method in brief: as §1

Chain of SETD1A 2-220 RRM_1 (domain begin residue: 2, domain end residue: 220), O15047 (O15047 whole entry): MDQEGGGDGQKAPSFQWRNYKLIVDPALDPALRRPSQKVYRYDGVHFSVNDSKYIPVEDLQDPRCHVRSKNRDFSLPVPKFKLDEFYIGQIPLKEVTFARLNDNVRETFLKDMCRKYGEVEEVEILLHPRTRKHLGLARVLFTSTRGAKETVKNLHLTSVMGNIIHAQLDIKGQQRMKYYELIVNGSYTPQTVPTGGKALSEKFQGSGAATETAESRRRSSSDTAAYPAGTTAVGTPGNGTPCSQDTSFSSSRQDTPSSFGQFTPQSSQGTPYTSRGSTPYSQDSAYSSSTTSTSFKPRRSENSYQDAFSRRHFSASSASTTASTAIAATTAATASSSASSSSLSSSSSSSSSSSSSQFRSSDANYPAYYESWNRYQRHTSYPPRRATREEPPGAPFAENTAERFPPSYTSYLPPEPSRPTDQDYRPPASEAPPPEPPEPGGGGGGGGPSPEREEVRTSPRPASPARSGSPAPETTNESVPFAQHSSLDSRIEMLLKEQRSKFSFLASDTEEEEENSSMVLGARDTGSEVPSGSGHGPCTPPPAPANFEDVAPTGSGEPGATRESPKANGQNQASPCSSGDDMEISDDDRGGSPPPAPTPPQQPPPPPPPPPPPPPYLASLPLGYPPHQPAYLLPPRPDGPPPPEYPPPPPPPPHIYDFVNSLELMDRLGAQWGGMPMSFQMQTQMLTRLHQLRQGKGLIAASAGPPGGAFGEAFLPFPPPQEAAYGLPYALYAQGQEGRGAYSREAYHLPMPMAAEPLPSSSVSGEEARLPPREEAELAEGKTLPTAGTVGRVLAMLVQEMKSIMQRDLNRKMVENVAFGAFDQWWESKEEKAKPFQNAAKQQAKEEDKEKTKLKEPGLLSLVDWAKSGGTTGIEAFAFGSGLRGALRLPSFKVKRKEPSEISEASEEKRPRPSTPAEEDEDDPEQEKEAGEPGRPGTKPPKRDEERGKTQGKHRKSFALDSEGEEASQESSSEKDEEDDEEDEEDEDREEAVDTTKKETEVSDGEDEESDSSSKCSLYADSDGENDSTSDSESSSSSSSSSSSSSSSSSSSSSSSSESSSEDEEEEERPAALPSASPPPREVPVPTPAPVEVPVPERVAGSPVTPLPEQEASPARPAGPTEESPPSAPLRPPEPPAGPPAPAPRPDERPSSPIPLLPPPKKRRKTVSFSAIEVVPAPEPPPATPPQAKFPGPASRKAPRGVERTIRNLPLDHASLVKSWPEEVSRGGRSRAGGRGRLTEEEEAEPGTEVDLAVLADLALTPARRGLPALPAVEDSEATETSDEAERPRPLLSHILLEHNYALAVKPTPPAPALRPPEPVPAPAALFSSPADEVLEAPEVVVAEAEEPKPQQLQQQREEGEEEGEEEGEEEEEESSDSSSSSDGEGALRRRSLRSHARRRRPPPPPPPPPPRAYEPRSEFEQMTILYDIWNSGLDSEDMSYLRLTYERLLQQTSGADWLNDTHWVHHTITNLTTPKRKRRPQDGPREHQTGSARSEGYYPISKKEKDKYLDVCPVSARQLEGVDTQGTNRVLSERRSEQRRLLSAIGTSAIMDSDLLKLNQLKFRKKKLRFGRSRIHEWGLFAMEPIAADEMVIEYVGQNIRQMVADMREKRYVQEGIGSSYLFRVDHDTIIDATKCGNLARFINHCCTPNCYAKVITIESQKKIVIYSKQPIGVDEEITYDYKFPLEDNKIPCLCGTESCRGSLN

Binder	phage ELISA signal ratio
HMAWDVIWDNIYLADS	4.42
YNFPMDWDQIPITWPQ	6.17
